Calls of active or inactive are those of the source.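 Rule for the calls: active = peak TRPC4 channel inhibition over 30% at some tested dose, plus a fitted dose response curve; inactive = no inhibition at any dose, or no curve fitted.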
Molecular target: Short transient receptor potential channel 4 (Mus musculus) (UniProt Q9QUQ5)
Assay: mouse TRPC4 blockers in HEK293 cells – cell-based, HEK293 TRPC4/mu-opioid, concentration-response, selectivity assay for TRPC6 selective inhibitor project, SAR follow-up (AID 504554)
Conditions: DAMGO-evoked Fluo-4 calcium ratio; series mostly up to 6.67 µM; fluorescence ratio, lower = inhibition: at the top concentration

Chain of Short transient receptor potential channel 4 (Mus musculus) (Q9QUQ5 whole entry, looked up): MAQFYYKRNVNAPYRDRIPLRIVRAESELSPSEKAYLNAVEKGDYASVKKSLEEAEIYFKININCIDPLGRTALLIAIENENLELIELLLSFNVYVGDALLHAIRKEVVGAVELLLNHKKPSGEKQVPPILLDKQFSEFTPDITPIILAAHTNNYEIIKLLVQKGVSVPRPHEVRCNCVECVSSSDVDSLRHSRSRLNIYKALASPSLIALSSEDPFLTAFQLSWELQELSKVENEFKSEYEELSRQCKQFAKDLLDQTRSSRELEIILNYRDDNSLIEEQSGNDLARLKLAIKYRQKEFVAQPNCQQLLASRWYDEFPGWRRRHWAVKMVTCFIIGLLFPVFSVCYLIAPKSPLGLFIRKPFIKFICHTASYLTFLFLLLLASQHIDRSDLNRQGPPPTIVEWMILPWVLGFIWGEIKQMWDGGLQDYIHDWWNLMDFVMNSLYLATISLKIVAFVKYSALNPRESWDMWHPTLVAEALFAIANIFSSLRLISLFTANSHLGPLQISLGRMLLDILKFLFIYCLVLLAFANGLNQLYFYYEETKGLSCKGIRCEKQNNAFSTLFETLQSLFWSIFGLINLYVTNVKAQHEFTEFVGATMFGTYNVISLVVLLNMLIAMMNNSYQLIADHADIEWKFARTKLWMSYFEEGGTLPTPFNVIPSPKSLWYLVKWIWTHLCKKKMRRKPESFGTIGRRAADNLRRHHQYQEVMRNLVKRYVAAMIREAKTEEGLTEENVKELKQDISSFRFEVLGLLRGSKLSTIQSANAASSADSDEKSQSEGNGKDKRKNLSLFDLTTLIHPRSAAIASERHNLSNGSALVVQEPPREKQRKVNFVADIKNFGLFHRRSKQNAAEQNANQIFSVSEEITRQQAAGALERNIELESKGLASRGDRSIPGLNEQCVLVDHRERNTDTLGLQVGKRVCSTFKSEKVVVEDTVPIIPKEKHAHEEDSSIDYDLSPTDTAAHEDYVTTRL

Fluorescence ratio, lower = inhibition, inactive:
CC(C)(C)n1cnc2cc(NC(=O)c3ccccc3)ccc21 48.3
CC(=O)Nc1ccc2c(c1)ncn2C(C)(C)C 52.3
CC(C)(C)n1cnc2cc(NC(=O)c3ccc(Cl)cc3)ccc21 50.5
COc1ccc(CNc2ccc3c(c2)ncn3C(C)(C)C)cc1 51.1
CC(C)(C)n1cnc2cc(NCc3ccc(Br)cc3)ccc21 49.4
CC(C)(C)n1cnc2cc(NCc3cccc(Br)c3)ccc21 47.9
CC(C)(C)n1cnc2cc(NCc3cccs3)ccc21 49
CC(C)(C)n1cnc2cc(NCc3ccccc3O)ccc21 50.7
CCOc1ccc(CNc2ccc3c(c2)ncn3C(C)(C)C)cc1 44.9
COc1ccc(CNc2ccc3c(c2)ncn3C(C)(C)C)c(OC)c1 52.9
CCN(CC)c1ccc(CNc2ccc3c(c2)ncn3C(C)(C)C)cc1 53.8
CCc1ccc(CNc2ccc3c(c2)ncn3C(C)(C)C)cc1 40.6
COc1ccccc1CNc1ccc2c(c1)ncn2C(C)(C)C 44.4
COc1cc(C(=O)Nc2ccc3c(c2)ncn3C(C)(C)C)cc(OC)c1OC 58.2
CC(C)(C)n1cnc2cc(NC(=O)c3cccs3)ccc21 55.2
CC(C)(C)n1cnc2cc(NCc3cccc4ccccc34)ccc21 38.9
CC(C)(C)n1cnc2cc(NCc3ccco3)ccc21 57.3
CCOc1ccccc1CNc1ccc2c(c1)ncn2C(C)(C)C 40.9
CCC(=O)Nc1ccc2c(c1)ncn2C(C)(C)C 54.4
CCCC(=O)Nc1ccc2c(c1)ncn2C(C)(C)C 55.1

outcome, inactive:
COc1cccc(CNc2ccc3c(c2)ncn3C(C)(C)C)c1OC
